In the library only some 1.6% were active in any assay of this set; here they are far more common.
PrPC TRFRET: reduces human prion protein on the cell surface. AID 720596. actives 0.43% (n = 370,000). cell surface PrPC, TR-FRET read-out. P04156. inhibition, % at 13.8 µM; in the data active means inhibition above about 24%; further: 0% = median of the test wells and 100% = reference compound wells
PrP 5UTR inh: inhibition of PrP 5' UTR reporter expression. actives 0.35% (n = 340,000). AID 488862. cell-based PrP 5' UTR mRNA reporter, plate reader. inhibition, % (test concentration not listed); in the data active means inhibition above about 52%; further: 0 = median of the neutral control wells
SARS 3CLpro inh: SARS-CoV 3CLpro protease inhibition. AID 1706. recombinant SARS-CoV 3CLpro, quenched FRET peptide cleavage. inhibition, % at 6 µM. actives 0.14% (n = 290,000). P0C6X7; in the data active means inhibition above about 12%
PriA SSB inh: inhibitors of Klebsiella pneumoniae PriA binding to SSB C-terminal tail. actives 0.6% (n = 430,000). AlphaScreen SSBct-PriA binding, biotinylated peptide. inhibition, % at 33 µM; in the data active means inhibition mostly above about 37%, no sharp cut-off; inactive means mostly below about 20%;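 further: plate controls were negative control peptide for no effect and reference peptide for full effect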
PfHsp40 rescue: restores yeast growth despite PfHsp40 toxicity | AID 504582 | actives 0.68% (n = 340,000) | growth rescue, % at 12.5 µM | S. cerevisiae expressing PfHsp40, growth rescue, ATP luminescence; in the data active means growth rescue above about 28%, passing the limit was not always enough; inconclusive means no clear call, values can overlap the other calls;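 further: yeast W303a lacking pdr1 and pdr3 grown in galactose medium; growth measured after three days at 30 °C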
BH1578 lux ind: induces V. cholerae light production without autoinducers; V. cholerae BH1578 lux reporter, luminescence, 6 h; activation, % at 18.7 µM; actives 0.16% (n = 350,000); in the data active means activation mostly above about 9.7%, no sharp cut-off; inconclusive means no clear call, values can overlap the other calls; inactive means mostly below about 3.7%
An asterisk follows results filed as active; i = inactive; ? = inconclusive; . = no result shown; ! = not active in a repeat.

SMILES	PrPC TRFRET	PrP 5UTR inh	SARS 3CLpro inh	PriA SSB inh	PfHsp40 rescue	BH1578 lux ind
O=C(NCCCn1ccnc1-c1ccccc1)NCc1cccc2ccccc12	.	.	.	-1	.	.
COc1ccc(C(=O)c2oc3ccc(NC(=O)c4ccccc4Br)cc3c2C)cc1OC	.	.	.	9	.	.
O=C(NCc1ccc2c(c1)OCO2)C(=O)Nc1ccc2c(c1)CCCN2C(=O)c1cccs1	.	.	.	-11	.	.
CCC(C)c1ccccc1OCC(O)CN1CCN(CCN2C(=O)c3cccc4cccc(c34)C2=O)CC1 (configuration not stated)	.	.	.	46*!	.	.
COc1ccc(NC(=S)NNc2ccc(S(=O)(=O)Nc3ccccc3C(=O)O)cc2[N+](=O)[O-])cc1	-31	3	10	55*	1	0
CCOc1ccc(Nc2oc(-c3ccco3)nc2S(=O)(=O)c2ccc(Cl)cc2)cc1	.	.	.	22	.	.
Cc1ccc(C)c(S(=O)(=O)N2CCN(C(=O)c3ccc(-n4cncn4)c([N+](=O)[O-])c3)CC2)c1	-19	-12	.	6	.	1
O=C(O)CNC(=O)CC1SC(=NN=C2CSC(=O)N2)NC1=O (configuration not stated)	.	.	.	95*	.	.
CC1CCc2c(sc(NC(=O)CCSc3ccc(Cl)cc3)c2C(N)=O)C1 (configuration not stated)	.	.	.	4	.	.
O=C(NCc1ccccn1)c1ccc(Cn2c(=S)[nH]c3ccccc3c2=O)cc1	-1	-7	7	-6	-1	0
COC(=O)c1ccc(C(=O)N(CCn2cccn2)c2nc3c(C)cc(C)cc3s2)cc1	.	.	.	0	.	.
COC(=O)c1ccc(NC(=O)CN2CC(=O)Oc3ccccc32)cc1	.	.	.	45*	.	.
Cc1ccnc(SCC(=O)N2CCN(c3ccccc3)CC2)n1	-4	-14	0	-2	1	i
CCCOc1ccc(-c2nc(C#N)c(N3CCCCCC3)o2)cc1	.	.	.	76	.	.
Cc1cc(=O)n(CCNC(=O)COc2cccc3ccccc23)cn1	.	.	.	-9	.	.
O=S(=O)(Nc1nc2ccccc2nc1N1CCN(c2ccccn2)CC1)c1ccc(Cl)cc1	6	0	2	4	142*	3
O=C1OCC(CO)(CO)N=C1NNc1ccc(Cl)c(Cl)c1	17	-4	-7	17	305*	-1
COc1cc(OC)c(OC)cc1/C=N/n1c(-c2n[nH]c3c2CCC3)n[nH]c1=S	1	-10	3	.	28*	-1
O=C(NCc1ccc(C(=O)c2ccco2)s1)Nc1ccccc1F	.	.	.	-2	.	.
CN(C)c1ccc(/C=C/C=C/c2sc3ccccc3[n+]2C)cc1	-52	-28	-1	40*	126*	-1
CC(C)(C)OC(=O)NCCCCCNC(=O)c1nc[nH]c1C(=O)NCc1ccc(CNC(=O)OC(C)(C)C)cc1	25*	-6	.	-5	3	0
CCOC(=O)c1c(NC(=O)C(C)Sc2nnc(CNC(=O)c3ccco3)n2-c2cccc(C)c2C)sc2c1CCC2 (configuration not stated)	.	.	.	17	.	.
O=C(c1c[nH]c2ccccc12)N1CCC[C@H](Oc2cccnn2)C1	.	.	.	-12	.	.
O=C(NCCCn1ccnc1)C(=O)NCC1OCCN1S(=O)(=O)c1ccc2c(c1)OCCO2 (configuration not stated)	-7	-1	1	23*!	-2	0
O=C(C1CCN(C2CC(=O)N(c3cccc(Cl)c3)C2=O)CC1)N1CCCC1 (configuration not stated)	-7	-14	-2	-21	468*	i
SMILES	PrPC TRFRET	PrP 5UTR inh	SARS 3CLpro inh	PriA SSB inh	PfHsp40 rescue	BH1578 lux ind
COc1ccc(C(=O)NC(=S)NNC(=O)c2ccc(C)cc2)cc1	-8	-14	.	7	143*	i
Cc1ccc(NC(=O)COC(=O)CCc2c[nH]c3ccccc23)cc1[N+](=O)[O-]	-18	-20	1	40*	1	3
C[C@@]12C(=O)N(c3ccc(F)cc3)C(=O)N1[C@@H]1c3ccccc3OC[C@@H]1[C@H]2c1ccccc1	-2	-5	4	2	-1	i
O=[N+]([O-])c1cnc(Nc2ccc(S(=O)(=O)Nc3nccs3)cc2)c([N+](=O)[O-])c1	.	.	.	38*	.	.
COc1cc(OC)cc(C(=O)N(CCCn2ccnc2)c2nc3cc(C)cc(C)c3s2)c1	.	.	.	40*	.	.
Cc1cccc(CS(=O)(=O)Nc2cnn(C3CCOCC3)c2)c1	.	.	.	-11	.	.
Clc1ccc(NNc2ccnc3cc(Cl)ccc23)cc1	1	-28	-6	76*	0	i
Cc1c(C(=O)N(Cc2ccc(N(C)C)cc2)CC2CCCO2)oc2ccccc12 (configuration not stated)	15	-7	-3	57*	1	-1
CCOC(=O)N1CCN(C(=O)CSc2ccc(-c3ccc(CC)cc3)nn2)CC1	.	.	.	11	.	.
CCc1ccc(C(=O)/C=C/c2ccc([N+](=O)[O-])o2)cc1	4	-6	-10	9	120*	i
CCCc1cc(C(N)=O)c(NC(=O)c2cc(C)on2)s1	.	-21	-1	-15	178*	i
O=C(c1ccc(Cl)s1)N(CCCn1ccnc1)c1nc2c(F)cccc2s1	.	.	.	38*	.	.
N#Cc1nc(COc2ccccc2)oc1N1CCCCC1	4	-31	-1	37	-1	0
CN(C)S(=O)(=O)c1cccc(NC(=O)CNC2CCCCC2)c1	-5	-2	0	-11	-2	i
CC(C)CCOc1cccc(OCC(=O)Nc2ccncc2)c1	16	-11	-3	-8	105*	-1
COc1ccccc1NC(=O)CSc1nnc(-c2cccc(C)c2)n1Cc1ccco1	.	.	.	59*	.	.
O=C(COc1ccc(Cl)cc1Cl)N1CCCC(Cc2nc(C3CC3)no2)C1 (configuration not stated)	.	.	.	-3	.	.
COc1cccc(C(=O)N(CCCn2ccnc2)c2nc3ccc(C)cc3s2)c1OC	.	.	.	41	.	.
CC1CN(c2oc(COc3ccc(Cl)cc3Cl)nc2C#N)CC(C)O1 (configuration not stated)	1	-9	3	43*	2	i
O=C(Cn1cnc2c(cnn2C2CCS(=O)(=O)C2)c1=O)c1ccc2c(c1)OCO2 (configuration not stated)	.	.	.	-5	.	.
COc1cccc(C2NC(=S)NC3=C2CCc2ccccc23)c1 (configuration not stated)	3	-10	2	20	173*	0
Cc1ccc(-c2csc(NC(=O)CSc3nnc(Cc4ccccc4)n3N)n2)cc1	.	.	.	-10	.	.
S=c1nc(-c2sccc2OCc2ccc(Cl)cc2Cl)[nH][nH]1	3	-26	3	2	45*	-1
COC(=O)c1ccc2c(=O)n(CC(=O)NCc3ccccc3OC)c(=S)[nH]c2c1	.	.	.	-5	.	.
Cc1cccc(C2=NN(c3ccccc3)[C@@H](C(=O)N3CCOC3=O)[C@@H]2C)c1	3	-13	.	-53	33*	i
Cc1nn(-c2ccccc2Cl)c(Cl)c1C=NNc1nc2ccccc2s1	.	.	.	-7	.	.
Cc1cc([N+](=O)[O-])cc(/C=N/n2c(C)nc3ccccc3c2=O)c1O	7	-47	-1	.	192*	i

From PubChem BioAssay
